Assay results published in PubChem BioAssay (NCI).
The panel holds about 83,000 compounds, 20% with a hit somewhere; the sample as a whole holds those more often.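 Testing used 96-well plates and a 48-hour single-concentration exposure. Example: -40 means 40% of the starting cells died.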 The source made the active and inactive calls. Rule for the calls: active = growth percent below 10; inactive = the rest.

Legend:
Assay in all cases: NCI-60 one-dose screen, 48 h (100 = growth as untreated, 0 = no growth, -100 = all killed)
Conditions in all cases: 10 µM unless noted
SK-MEL-2 melanoma = test system: SK-MEL-2 melanoma
EKVX NSCLC = test system: EKVX NSCLC
SN12C renal = test system: SN12C renal
UO-31 renal = test system: UO-31 renal
TK-10 renal = test system: TK-10 renal
ACHN renal = test system: ACHN renal
CAKI-1 renal = test system: CAKI-1 renal
A498 renal = test system: A498 renal
CCRF-CEM leukemia = test system: CCRF-CEM leukemia
MOLT-4 leukemia = test system: MOLT-4 leukemia
SR leukemia = test system: SR leukemia
RPMI-8226 leukemia = test system: RPMI-8226 leukemia
OVCAR-8 ovarian = test system: OVCAR-8 ovarian
OVCAR-5 ovarian = test system: OVCAR-5 ovarian
OVCAR-4 ovarian = test system: OVCAR-4 ovarian
SK-OV-3 ovarian = test system: SK-OV-3 ovarian
IGROV1 ovarian = test system: IGROV1 ovarian
OVCAR-3 ovarian = test system: OVCAR-3 ovarian
HS 578T breast = test system: HS 578T breast
NCI/ADR-RES ovarian = test system: NCI/ADR-RES ovarian

Measured: growth

C=C1C(=O)O[C@H]2[C@H]1CC/C(COC(=O)NCc1ccc(Cn3c(=O)sn(CCCC)c3=O)cc1)=C\CC[C@@]1(C)O[C@@H]21
active: UO-31 renal 3.12% | CCRF-CEM leukemia -22.4% | MOLT-4 leukemia 1.1% | RPMI-8226 leukemia -15.8% | OVCAR-3 ovarian -28.6%
inactive: SK-MEL-2 melanoma 81.5% | EKVX NSCLC 91.1% | SN12C renal 49.5% | TK-10 renal 14.7% | ACHN renal 15.2% | CAKI-1 renal 40.6% | A498 renal 100% | SR leukemia 17.2% | OVCAR-8 ovarian 65.4% | OVCAR-5 ovarian 71.9% | OVCAR-4 ovarian 29.2% | SK-OV-3 ovarian 107% | IGROV1 ovarian 36.4% | HS 578T breast 78.2% | NCI/ADR-RES ovarian 103%

O=C(/C=C/c1ccco1)c1ccc(Nc2ccnc3cc(Cl)ccc23)cc1
active: SR leukemia -50.4% | RPMI-8226 leukemia -34.9%
inactive: SK-MEL-2 melanoma 86.5% | EKVX NSCLC 85.2% | SN12C renal 90.6% | UO-31 renal 94.8% | TK-10 renal 116% | ACHN renal 96.5% | CAKI-1 renal 96% | A498 renal 33.6% | CCRF-CEM leukemia 45.1% | MOLT-4 leukemia 10.8% | OVCAR-8 ovarian 81.3% | OVCAR-5 ovarian 70.2% | OVCAR-4 ovarian 103% | SK-OV-3 ovarian 108% | IGROV1 ovarian 120% | OVCAR-3 ovarian 78.7% | HS 578T breast 114% | NCI/ADR-RES ovarian 73.9%

C1=C2CCCC3=Cc4ccccc4OC23Oc2ccccc21
inactive: SK-MEL-2 melanoma 36% | EKVX NSCLC 57.8% | SN12C renal 34.4% | UO-31 renal 43.3% | TK-10 renal 55.4% | ACHN renal 47.3% | CAKI-1 renal 27.2% | CCRF-CEM leukemia 18.3% | MOLT-4 leukemia 17.5% | RPMI-8226 leukemia 26% | OVCAR-8 ovarian 38.5% | OVCAR-5 ovarian 71.1% | OVCAR-4 ovarian 52.6% | SK-OV-3 ovarian 30.8% | IGROV1 ovarian 44.5% | HS 578T breast 33.4% | NCI/ADR-RES ovarian 11.6%
active: A498 renal 5.61% | SR leukemia 6.44% | OVCAR-3 ovarian 3.51%

CN(C)c1ccc(/C=C/C2=[N+](C)c3ccccc3C2(C)C)cc1
inactive: SK-MEL-2 melanoma 16.4% | EKVX NSCLC 22.6% | UO-31 renal 19.4% | TK-10 renal 30.4% | ACHN renal 14% | CAKI-1 renal 29.3% | A498 renal 66.6% | CCRF-CEM leukemia 11.9% | OVCAR-8 ovarian 14.8% | OVCAR-5 ovarian 35.6% | OVCAR-4 ovarian 31.2% | IGROV1 ovarian 34.7% | OVCAR-3 ovarian 10% | HS 578T breast 43.3% | NCI/ADR-RES ovarian 77.8%
active: SN12C renal -9.66% | MOLT-4 leukemia -6.54% | SR leukemia 6.36% | RPMI-8226 leukemia -20.3% | SK-OV-3 ovarian 4.03%

C[C@@H]1N=C(c2ccc(Cl)cc2Cl)Nc2nc3ccccn3c2C1=O
active: OVCAR-3 ovarian 2.44%
inactive: SK-MEL-2 melanoma 38.2% | EKVX NSCLC 82.5% | SN12C renal 75.8% | UO-31 renal 52.4% | TK-10 renal 74.5% | ACHN renal 60.2% | CAKI-1 renal 47.2% | A498 renal 60.7% | CCRF-CEM leukemia 56.6% | MOLT-4 leukemia 50.4% | SR leukemia 33% | RPMI-8226 leukemia 75.2% | OVCAR-8 ovarian 68.1% | OVCAR-5 ovarian 91.2% | OVCAR-4 ovarian 89.5% | SK-OV-3 ovarian 50.1% | IGROV1 ovarian 41.9% | HS 578T breast 52% | NCI/ADR-RES ovarian 44.5%

N#Cc1nn(-c2ccccn2)c(N)c1C#N
inactive: SK-MEL-2 melanoma 93.7% | EKVX NSCLC 94% | SN12C renal 105% | UO-31 renal 91.1% | TK-10 renal 98.7% | ACHN renal 99.6% | CAKI-1 renal 92.7% | A498 renal 106% | CCRF-CEM leukemia 105% | MOLT-4 leukemia 92.9% | SR leukemia 86.2% | RPMI-8226 leukemia 110% | OVCAR-8 ovarian 106% | OVCAR-5 ovarian 97.5% | OVCAR-4 ovarian 105% | SK-OV-3 ovarian 91.5% | IGROV1 ovarian 108% | OVCAR-3 ovarian 114% | HS 578T breast 105% | NCI/ADR-RES ovarian 104%

O=C(Nc1ncc(Cc2ccc(Cl)cc2)s1)c1ccc2c(c1)OCCO2
inactive: SK-MEL-2 melanoma 41% | EKVX NSCLC 35.7% | SN12C renal 30.8% | UO-31 renal 50.2% | TK-10 renal 49.5% | ACHN renal 29.8% | CAKI-1 renal 28.7% | CCRF-CEM leukemia 15.4% | RPMI-8226 leukemia 20% | OVCAR-8 ovarian 21.7% | OVCAR-5 ovarian 37.1% | OVCAR-4 ovarian 50% | SK-OV-3 ovarian 33.4% | IGROV1 ovarian 22.3% | HS 578T breast 23.6% | NCI/ADR-RES ovarian 10.9%
active: A498 renal -2.66% | MOLT-4 leukemia 6.99% | SR leukemia 4.7% | OVCAR-3 ovarian 2.45%

C#CCOc1cccc(Nc2ncnc3c(NC(=O)CCl)cccc23)c1
inactive: SK-MEL-2 melanoma 36.5% | UO-31 renal 35.4% | TK-10 renal 63.7% | CAKI-1 renal 54.9% | A498 renal 101% | OVCAR-5 ovarian 67.6% | SK-OV-3 ovarian 81.7% | HS 578T breast 50.6% | NCI/ADR-RES ovarian 18.8%
active: EKVX NSCLC -19.8% | SN12C renal 6.82% | ACHN renal -72.4% | CCRF-CEM leukemia -57.5% | MOLT-4 leukemia -12.7% | SR leukemia -39.4% | RPMI-8226 leukemia -40.2% | OVCAR-8 ovarian -0.718% | OVCAR-4 ovarian -27% | IGROV1 ovarian -58.9% | OVCAR-3 ovarian -79%

Nc1nc(Nc2ccc([N+](=O)[O-])cc2O)nc(C(Cl)(Cl)Cl)n1
active: SR leukemia 7.45%
inactive: SK-MEL-2 melanoma 79% | EKVX NSCLC 106% | SN12C renal 80.6% | UO-31 renal 71.7% | TK-10 renal 92.4% | ACHN renal 79.7% | CAKI-1 renal 46.3% | A498 renal 36.5% | CCRF-CEM leukemia 19.3% | MOLT-4 leukemia 25.8% | RPMI-8226 leukemia 51.1% | OVCAR-8 ovarian 81.6% | OVCAR-5 ovarian 105% | OVCAR-4 ovarian 55.2% | SK-OV-3 ovarian 95.4% | IGROV1 ovarian 88% | OVCAR-3 ovarian 55% | HS 578T breast 84.3% | NCI/ADR-RES ovarian 48%

CCCCC1=C(Br)C(=O)c2ncccc2C1=O
active: CCRF-CEM leukemia 8.13% | MOLT-4 leukemia 5.83%
inactive: SK-MEL-2 melanoma 111% | EKVX NSCLC 99.2% | SN12C renal 92.7% | UO-31 renal 87.6% | TK-10 renal 109% | ACHN renal 67.4% | CAKI-1 renal 90% | A498 renal 99.5% | SR leukemia 30.8% | RPMI-8226 leukemia 41.7% | OVCAR-8 ovarian 95.4% | OVCAR-5 ovarian 112% | OVCAR-4 ovarian 88.2% | SK-OV-3 ovarian 90.2% | IGROV1 ovarian 102% | OVCAR-3 ovarian 57.1% | HS 578T breast 104% | NCI/ADR-RES ovarian 96.8%

Cc1c(-c2cnc3ccc(Cl)cc3c2C(=O)O)nnn1-c1ccc(Cl)cc1
inactive: SK-MEL-2 melanoma 100% | EKVX NSCLC 121% | SN12C renal 89.5% | UO-31 renal 79% | TK-10 renal 101% | ACHN renal 94.6% | CAKI-1 renal 95.8% | A498 renal 118% | CCRF-CEM leukemia 94% | MOLT-4 leukemia 94.1% | SR leukemia 95.9% | RPMI-8226 leukemia 105% | OVCAR-8 ovarian 101% | OVCAR-5 ovarian 89.9% | OVCAR-4 ovarian 106% | SK-OV-3 ovarian 90.4% | IGROV1 ovarian 108% | OVCAR-3 ovarian 110% | HS 578T breast 109% | NCI/ADR-RES ovarian 101%

O=C1c2ccccc2-c2c1c1ccncc1c(=O)n2CCCn1ccnc1
active: ACHN renal 0.133% | MOLT-4 leukemia -12.7% | SR leukemia -16.2%
inactive: SK-MEL-2 melanoma 103% | EKVX NSCLC 96.8% | SN12C renal 49.1% | UO-31 renal 19.1% | TK-10 renal 82.6% | CAKI-1 renal 49.9% | A498 renal 80.9% | CCRF-CEM leukemia 18.5% | RPMI-8226 leukemia 34.1% | OVCAR-8 ovarian 32.9% | OVCAR-5 ovarian 88.5% | OVCAR-4 ovarian 72.7% | SK-OV-3 ovarian 73.6% | IGROV1 ovarian 44.9% | OVCAR-3 ovarian 67.1% | HS 578T breast 60.8% | NCI/ADR-RES ovarian 53.6%

O=C(NS(=O)(=O)c1ccccc1)n1cc(-c2ccncc2)c(-c2cc(O)cc(Cl)c2)n1
inactive: SK-MEL-2 melanoma 95.5% | EKVX NSCLC 107% | SN12C renal 100% | UO-31 renal 91.9% | TK-10 renal 127% | ACHN renal 84.5% | CAKI-1 renal 94.2% | A498 renal 103% | CCRF-CEM leukemia 87.4% | MOLT-4 leukemia 79.3% | SR leukemia 42.6% | RPMI-8226 leukemia 85.2% | OVCAR-8 ovarian 104% | OVCAR-5 ovarian 115% | OVCAR-4 ovarian 92.2% | SK-OV-3 ovarian 107% | IGROV1 ovarian 99.4% | OVCAR-3 ovarian 108% | HS 578T breast 104% | NCI/ADR-RES ovarian 97.3%

Nc1n[nH]c2cccc(C#Cc3cccc(C(=O)Nc4ccc(Cl)c(C(F)(F)F)c4)c3)c12
inactive: SK-MEL-2 melanoma 39.2% | EKVX NSCLC 74.2% | SN12C renal 51.7% | UO-31 renal 29.6% | TK-10 renal 91.5% | ACHN renal 59.1% | CAKI-1 renal 94.5% | A498 renal 35.6% | CCRF-CEM leukemia 35.8% | MOLT-4 leukemia 31.2% | SR leukemia 56% | RPMI-8226 leukemia 53.1% | OVCAR-8 ovarian 65.8% | OVCAR-5 ovarian 43.4% | OVCAR-4 ovarian 56.2% | SK-OV-3 ovarian 106% | IGROV1 ovarian 35.8% | OVCAR-3 ovarian 81.6% | HS 578T breast 53.3% | NCI/ADR-RES ovarian 62.2%

Cc1cc(C(=O)Nc2cc(Nc3ncccc3-c3ncnc4nc[nH]c34)ccc2F)cc(C(C)(C)C#N)c1
inactive: EKVX NSCLC 56% | SN12C renal 50.6% | UO-31 renal 10.1% | TK-10 renal 60.8% | ACHN renal 30.5% | CAKI-1 renal 25.1% | CCRF-CEM leukemia 42.4% | MOLT-4 leukemia 53.2% | SR leukemia 32.1% | RPMI-8226 leukemia 24% | OVCAR-8 ovarian 39.9% | OVCAR-5 ovarian 30.3% | OVCAR-4 ovarian 53.2% | SK-OV-3 ovarian 87% | OVCAR-3 ovarian 52.1% | HS 578T breast 44.6% | NCI/ADR-RES ovarian 49.9%
active: SK-MEL-2 melanoma 8.76% | A498 renal -22.8% | IGROV1 ovarian 3.72%
